As a reminder, the inhibition is the relative decrease from the control value, in per cent.

Among the data in ChEMBL document CHEMBL1961873, “Compounds: GSK PKIS; Assays: Nanosyn kinase panel” (2012) are inhibition values, retold here.

Test [1] has as its target Tyrosine-protein kinase CSK (Homo sapiens) (UniProt P41240). As to conditions: at 1 µM.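 Also: each value is an averaged inhibition reading.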
In test [2] the target is T1, Discoidin domain-containing receptor 2 (Homo sapiens) (UniProt Q16832).
T1 sequence (whole entry): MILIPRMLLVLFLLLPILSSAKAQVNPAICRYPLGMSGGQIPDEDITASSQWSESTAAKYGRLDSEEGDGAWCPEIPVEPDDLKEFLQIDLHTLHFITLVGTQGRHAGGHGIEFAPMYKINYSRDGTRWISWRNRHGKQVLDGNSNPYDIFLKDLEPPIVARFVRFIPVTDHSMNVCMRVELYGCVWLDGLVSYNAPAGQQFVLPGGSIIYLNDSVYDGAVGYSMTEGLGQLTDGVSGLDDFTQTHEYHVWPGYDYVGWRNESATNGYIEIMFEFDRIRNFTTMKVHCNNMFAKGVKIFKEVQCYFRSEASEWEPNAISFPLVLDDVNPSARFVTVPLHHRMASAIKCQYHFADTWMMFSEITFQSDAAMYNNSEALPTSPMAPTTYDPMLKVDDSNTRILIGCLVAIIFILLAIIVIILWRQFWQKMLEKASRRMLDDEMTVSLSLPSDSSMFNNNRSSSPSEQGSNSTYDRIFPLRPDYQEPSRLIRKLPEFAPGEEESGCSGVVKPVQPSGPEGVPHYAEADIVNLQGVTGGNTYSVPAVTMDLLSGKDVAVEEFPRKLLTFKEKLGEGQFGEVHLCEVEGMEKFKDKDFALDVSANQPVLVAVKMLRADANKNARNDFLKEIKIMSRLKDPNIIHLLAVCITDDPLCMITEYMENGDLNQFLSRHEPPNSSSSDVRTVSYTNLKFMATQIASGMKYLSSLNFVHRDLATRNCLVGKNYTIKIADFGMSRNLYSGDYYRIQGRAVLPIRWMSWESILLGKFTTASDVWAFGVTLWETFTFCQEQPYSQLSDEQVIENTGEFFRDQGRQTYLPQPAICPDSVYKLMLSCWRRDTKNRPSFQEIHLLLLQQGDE
As to conditions: at 0.1 µM.

Test [3] has as its target T1, Discoidin domain-containing receptor 2 (Homo sapiens). As to conditions: at 1 µM.
For test [4], the target named is Epidermal growth factor receptor (Homo sapiens) (UniProt P00533). As to conditions: at 0.1 µM.
The target is the same in test [5]. As to conditions: at 1 µM.
The subject of test [6] is Epidermal growth factor receptor (Homo sapiens), P00533 [L858R]. As to conditions: at 0.1 µM.
The test system is the same in test [7]. As to conditions: at 1 µM.
Test [8] deals with Epidermal growth factor receptor (Homo sapiens), P00533 [L861Q]. As to conditions: at 0.1 µM.
Sequence of Epidermal growth factor receptor (Homo sapiens), P00533 [L861Q] (P00533 whole entry L861Q): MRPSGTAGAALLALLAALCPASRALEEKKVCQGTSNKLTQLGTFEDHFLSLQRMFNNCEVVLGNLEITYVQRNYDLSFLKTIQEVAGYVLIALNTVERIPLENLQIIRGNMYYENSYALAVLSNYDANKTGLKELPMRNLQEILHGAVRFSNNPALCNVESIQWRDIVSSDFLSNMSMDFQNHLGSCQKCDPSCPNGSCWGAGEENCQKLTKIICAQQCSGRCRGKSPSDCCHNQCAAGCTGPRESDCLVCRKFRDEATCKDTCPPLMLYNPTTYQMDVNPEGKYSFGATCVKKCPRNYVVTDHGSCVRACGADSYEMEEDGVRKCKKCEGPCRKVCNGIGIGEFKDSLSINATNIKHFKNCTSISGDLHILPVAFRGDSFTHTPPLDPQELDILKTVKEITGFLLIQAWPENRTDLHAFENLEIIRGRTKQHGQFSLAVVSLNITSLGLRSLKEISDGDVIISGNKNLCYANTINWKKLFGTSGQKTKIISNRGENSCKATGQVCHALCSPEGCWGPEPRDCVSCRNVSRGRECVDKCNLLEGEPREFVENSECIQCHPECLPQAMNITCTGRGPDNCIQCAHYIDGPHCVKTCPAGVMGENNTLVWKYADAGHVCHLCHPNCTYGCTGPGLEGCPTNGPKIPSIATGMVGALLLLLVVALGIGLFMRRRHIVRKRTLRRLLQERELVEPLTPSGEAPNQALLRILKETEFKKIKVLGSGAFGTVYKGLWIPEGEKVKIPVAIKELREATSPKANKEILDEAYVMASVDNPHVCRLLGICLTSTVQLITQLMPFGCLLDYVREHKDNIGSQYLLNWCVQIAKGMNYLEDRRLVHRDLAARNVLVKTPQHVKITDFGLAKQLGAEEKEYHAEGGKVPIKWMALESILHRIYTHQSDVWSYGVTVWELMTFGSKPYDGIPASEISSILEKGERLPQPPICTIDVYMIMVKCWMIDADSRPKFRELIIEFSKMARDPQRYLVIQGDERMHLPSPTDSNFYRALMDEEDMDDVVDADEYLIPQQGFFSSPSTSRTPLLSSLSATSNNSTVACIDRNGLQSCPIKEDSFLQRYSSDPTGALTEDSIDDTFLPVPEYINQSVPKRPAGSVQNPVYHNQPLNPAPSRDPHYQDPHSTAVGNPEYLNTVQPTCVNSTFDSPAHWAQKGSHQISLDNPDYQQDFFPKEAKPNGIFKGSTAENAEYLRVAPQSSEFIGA
The test system is the same in test [9]. As to conditions: at 1 µM.
In test [10] the test system is Epidermal growth factor receptor (Homo sapiens), P00533 [T790M]. As to conditions: at 0.1 µM.
Sequence of Epidermal growth factor receptor (Homo sapiens), P00533 [T790M] (P00533 whole entry T790M): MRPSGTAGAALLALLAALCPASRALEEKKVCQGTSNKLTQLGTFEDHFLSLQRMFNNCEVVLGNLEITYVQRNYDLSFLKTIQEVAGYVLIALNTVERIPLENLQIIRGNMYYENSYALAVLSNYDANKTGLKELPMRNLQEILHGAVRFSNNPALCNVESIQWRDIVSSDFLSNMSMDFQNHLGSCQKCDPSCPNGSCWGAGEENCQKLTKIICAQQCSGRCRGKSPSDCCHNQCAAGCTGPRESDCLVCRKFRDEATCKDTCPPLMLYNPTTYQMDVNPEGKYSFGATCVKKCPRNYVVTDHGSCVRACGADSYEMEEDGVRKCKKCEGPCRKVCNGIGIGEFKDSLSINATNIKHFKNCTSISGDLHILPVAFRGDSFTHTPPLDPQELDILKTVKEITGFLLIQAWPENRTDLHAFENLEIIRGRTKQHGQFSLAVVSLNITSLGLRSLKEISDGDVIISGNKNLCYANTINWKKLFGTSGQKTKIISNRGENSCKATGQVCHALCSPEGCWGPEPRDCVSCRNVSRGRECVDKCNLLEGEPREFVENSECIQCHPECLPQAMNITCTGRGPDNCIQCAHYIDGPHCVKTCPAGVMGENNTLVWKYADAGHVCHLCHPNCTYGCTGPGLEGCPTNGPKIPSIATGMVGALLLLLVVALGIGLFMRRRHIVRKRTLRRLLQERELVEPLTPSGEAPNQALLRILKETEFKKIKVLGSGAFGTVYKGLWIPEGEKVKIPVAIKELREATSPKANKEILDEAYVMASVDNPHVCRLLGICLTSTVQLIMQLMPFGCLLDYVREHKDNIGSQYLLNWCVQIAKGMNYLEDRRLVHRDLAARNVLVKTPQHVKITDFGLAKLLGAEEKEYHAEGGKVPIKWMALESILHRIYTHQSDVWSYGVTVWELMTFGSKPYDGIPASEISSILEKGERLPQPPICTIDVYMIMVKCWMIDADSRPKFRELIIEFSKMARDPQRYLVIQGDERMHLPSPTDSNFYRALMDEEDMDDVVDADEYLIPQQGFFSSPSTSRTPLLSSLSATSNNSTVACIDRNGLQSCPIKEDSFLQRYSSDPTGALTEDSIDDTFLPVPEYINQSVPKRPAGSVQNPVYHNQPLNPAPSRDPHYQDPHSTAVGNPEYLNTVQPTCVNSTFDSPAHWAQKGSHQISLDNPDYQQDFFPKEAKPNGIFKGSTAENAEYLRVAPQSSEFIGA
For test [11] the test system is unchanged. As to conditions: at 1 µM.
Test [12] concerns Epidermal growth factor receptor (Homo sapiens), P00533 [L858R,T790M]. As to conditions: at 0.1 µM.
Sequence of Epidermal growth factor receptor (Homo sapiens), P00533 [L858R,T790M] (P00533 whole entry T790M/L858R, looked up): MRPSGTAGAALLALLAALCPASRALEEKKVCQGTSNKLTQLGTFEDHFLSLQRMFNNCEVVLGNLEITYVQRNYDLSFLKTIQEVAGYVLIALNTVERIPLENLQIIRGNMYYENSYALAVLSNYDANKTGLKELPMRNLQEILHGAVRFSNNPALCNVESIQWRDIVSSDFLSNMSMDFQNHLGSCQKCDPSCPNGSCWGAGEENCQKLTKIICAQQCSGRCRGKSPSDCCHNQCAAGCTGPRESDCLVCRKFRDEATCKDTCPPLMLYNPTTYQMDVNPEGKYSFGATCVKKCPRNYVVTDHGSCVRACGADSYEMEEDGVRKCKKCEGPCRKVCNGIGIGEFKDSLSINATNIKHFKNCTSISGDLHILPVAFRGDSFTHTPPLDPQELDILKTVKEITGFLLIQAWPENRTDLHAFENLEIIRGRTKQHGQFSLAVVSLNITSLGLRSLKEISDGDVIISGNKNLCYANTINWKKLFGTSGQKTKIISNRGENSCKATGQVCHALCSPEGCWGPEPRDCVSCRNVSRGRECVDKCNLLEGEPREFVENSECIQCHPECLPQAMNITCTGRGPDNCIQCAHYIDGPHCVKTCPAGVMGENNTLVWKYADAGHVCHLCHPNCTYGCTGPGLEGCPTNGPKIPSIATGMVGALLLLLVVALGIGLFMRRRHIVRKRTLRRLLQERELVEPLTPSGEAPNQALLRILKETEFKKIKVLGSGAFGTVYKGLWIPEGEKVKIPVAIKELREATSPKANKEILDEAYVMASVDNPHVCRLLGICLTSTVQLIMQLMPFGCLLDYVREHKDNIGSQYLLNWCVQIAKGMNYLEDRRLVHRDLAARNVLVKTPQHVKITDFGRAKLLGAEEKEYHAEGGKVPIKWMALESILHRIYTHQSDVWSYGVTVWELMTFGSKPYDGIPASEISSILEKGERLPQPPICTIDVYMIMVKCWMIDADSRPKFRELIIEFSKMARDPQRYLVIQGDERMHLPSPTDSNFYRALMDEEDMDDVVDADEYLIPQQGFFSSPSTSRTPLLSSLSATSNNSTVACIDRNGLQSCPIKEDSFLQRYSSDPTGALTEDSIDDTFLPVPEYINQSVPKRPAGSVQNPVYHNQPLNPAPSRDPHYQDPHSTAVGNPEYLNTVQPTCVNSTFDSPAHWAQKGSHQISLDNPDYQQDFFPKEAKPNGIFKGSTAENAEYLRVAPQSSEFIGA
Test [13] shares this test system. As to conditions: at 1 µM.
For test [14], the target named is Ephrin type-A receptor 2 (Homo sapiens) (UniProt P29317). As to conditions: at 0.1 µM.
Sequence of Ephrin type-A receptor 2 (Homo sapiens) (P29317 whole entry): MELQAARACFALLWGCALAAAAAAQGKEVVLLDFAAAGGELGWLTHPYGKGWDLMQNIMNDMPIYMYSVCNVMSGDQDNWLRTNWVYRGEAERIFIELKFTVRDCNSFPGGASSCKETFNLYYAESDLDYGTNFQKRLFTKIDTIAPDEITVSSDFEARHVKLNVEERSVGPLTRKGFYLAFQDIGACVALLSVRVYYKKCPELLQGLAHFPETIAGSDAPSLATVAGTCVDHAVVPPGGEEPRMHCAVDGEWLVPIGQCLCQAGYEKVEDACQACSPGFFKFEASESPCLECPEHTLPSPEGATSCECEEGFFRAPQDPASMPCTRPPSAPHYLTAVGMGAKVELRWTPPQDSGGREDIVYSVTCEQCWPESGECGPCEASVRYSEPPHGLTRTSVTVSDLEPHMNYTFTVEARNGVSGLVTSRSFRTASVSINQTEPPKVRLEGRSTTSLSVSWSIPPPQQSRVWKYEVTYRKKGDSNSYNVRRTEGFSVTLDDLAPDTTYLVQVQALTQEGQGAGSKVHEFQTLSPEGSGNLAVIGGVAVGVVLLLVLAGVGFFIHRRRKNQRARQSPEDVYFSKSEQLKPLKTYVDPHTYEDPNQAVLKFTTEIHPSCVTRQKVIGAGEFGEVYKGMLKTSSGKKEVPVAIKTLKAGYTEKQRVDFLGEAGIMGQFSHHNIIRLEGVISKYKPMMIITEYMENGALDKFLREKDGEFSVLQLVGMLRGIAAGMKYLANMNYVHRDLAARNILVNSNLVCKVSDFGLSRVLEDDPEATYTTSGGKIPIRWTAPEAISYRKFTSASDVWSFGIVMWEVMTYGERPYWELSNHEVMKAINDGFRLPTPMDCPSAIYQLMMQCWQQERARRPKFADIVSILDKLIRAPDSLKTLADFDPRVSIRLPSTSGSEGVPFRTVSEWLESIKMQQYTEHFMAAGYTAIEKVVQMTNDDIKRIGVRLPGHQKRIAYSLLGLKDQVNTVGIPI
The target is the same in test [15]. As to conditions: at 1 µM.
Test [16] has as its target T2, Ephrin type-A receptor 3 (Homo sapiens) (UniProt P29320).
T2 sequence (whole entry): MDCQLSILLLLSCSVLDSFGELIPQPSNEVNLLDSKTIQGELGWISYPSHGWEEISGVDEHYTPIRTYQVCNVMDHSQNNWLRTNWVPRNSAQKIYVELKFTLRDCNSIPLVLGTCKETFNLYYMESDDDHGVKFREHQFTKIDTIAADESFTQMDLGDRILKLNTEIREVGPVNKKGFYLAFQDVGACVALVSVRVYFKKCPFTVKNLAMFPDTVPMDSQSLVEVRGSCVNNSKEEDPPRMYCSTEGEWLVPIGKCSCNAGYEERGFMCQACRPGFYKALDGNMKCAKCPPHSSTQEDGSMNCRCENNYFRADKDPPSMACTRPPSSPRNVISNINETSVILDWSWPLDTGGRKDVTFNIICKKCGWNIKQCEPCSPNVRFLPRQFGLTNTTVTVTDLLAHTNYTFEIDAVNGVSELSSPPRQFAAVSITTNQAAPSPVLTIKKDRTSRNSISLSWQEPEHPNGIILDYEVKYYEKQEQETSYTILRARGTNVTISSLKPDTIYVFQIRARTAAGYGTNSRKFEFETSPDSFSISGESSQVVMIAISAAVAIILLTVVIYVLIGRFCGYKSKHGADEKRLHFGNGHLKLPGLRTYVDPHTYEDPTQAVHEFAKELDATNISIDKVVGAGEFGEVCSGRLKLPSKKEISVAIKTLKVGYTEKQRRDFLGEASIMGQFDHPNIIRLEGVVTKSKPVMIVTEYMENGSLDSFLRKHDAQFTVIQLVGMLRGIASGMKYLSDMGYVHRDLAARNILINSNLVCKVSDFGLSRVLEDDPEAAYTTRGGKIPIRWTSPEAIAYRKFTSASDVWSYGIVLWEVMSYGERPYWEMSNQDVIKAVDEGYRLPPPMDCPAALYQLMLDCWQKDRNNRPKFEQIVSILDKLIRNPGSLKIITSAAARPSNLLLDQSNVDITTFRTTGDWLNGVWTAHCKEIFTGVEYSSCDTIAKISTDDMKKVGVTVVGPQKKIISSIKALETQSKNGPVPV
As to conditions: at 0.1 µM.

Test [17] has as its target T2, Ephrin type-A receptor 3 (Homo sapiens). As to conditions: at 1 µM.
Test [18] concerns the target Ephrin type-A receptor 4 (Homo sapiens) (UniProt P54764). As to conditions: at 0.1 µM.
The target is the same in test [19]. As to conditions: at 1 µM.
Test [20] concerns the target T3, Ephrin type-B receptor 2 (Homo sapiens) (UniProt P29323).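 Also: reported as mean inhibition of EPHB2, from the GSK PKIS dataset.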
T3 sequence (whole entry): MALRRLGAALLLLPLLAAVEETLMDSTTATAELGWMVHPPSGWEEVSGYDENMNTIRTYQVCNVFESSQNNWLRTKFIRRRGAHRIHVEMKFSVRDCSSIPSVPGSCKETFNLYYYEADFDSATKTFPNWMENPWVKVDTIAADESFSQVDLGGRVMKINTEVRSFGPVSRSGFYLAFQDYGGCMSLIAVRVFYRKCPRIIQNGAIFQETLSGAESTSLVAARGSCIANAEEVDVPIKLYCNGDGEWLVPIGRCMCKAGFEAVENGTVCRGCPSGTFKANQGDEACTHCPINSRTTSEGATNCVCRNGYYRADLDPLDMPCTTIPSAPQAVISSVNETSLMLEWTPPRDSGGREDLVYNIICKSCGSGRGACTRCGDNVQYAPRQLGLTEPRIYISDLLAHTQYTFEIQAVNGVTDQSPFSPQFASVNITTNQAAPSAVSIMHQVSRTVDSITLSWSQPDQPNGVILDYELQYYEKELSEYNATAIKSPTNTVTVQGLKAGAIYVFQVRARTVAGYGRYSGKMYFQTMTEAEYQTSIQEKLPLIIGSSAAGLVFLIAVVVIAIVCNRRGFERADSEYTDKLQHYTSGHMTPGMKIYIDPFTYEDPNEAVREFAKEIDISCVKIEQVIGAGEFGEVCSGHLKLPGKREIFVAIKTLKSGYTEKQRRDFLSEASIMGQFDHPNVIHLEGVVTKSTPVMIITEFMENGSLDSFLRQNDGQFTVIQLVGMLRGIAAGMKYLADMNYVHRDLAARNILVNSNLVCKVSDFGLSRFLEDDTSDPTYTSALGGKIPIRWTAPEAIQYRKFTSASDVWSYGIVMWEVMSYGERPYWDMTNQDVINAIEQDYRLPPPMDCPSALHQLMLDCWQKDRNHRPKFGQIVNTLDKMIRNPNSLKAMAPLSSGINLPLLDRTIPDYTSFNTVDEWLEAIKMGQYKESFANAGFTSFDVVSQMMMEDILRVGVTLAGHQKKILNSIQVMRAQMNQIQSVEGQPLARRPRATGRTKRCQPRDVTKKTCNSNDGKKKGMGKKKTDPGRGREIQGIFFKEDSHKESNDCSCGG
As to conditions: at 0.1 µM.

Sequence of Tyrosine-protein kinase CSK (Homo sapiens) (P41240 2-450 limits assumed): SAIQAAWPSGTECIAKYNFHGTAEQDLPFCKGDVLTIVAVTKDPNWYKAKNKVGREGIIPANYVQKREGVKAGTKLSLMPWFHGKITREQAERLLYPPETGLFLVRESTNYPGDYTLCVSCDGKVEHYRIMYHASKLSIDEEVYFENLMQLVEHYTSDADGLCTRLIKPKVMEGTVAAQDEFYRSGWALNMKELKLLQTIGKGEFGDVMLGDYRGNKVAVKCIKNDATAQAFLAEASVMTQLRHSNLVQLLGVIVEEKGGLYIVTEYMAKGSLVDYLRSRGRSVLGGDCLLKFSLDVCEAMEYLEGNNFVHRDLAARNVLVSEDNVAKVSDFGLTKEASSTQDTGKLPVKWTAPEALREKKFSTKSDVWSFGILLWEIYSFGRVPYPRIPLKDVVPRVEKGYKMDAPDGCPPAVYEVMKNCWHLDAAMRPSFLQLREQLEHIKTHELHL

As to `NS(=O)(=O)c1ccc(N/N=C2\C(=O)Nc3ccc(C(=O)NCCc4c[nH]cn4)cc32)cc1`, the inhibition in test [1] is 9.56%; in test [2] it was 1.41%; in test [3], 5.19%; in test [4], 2%; in test [5], 4.43%; in test [6], 5.09%. Moreover, the inhibition came to 5.32% in test [7]; 3.18% in [8]; 3.48% in [9]; 2.7% in test [10]; 1.79% in [11]; 3.11% in test [12]. Also, the inhibition worked out at 5.71% in [13]; 1.93% in [14]; 1.88% in test [15]; 7.18% in [16]; 8.06% in test [17]; 10.7% in test [18]. Also, the inhibition was found to be 16.3% in test [19] and 11.4% in test [20].
`Cc1ccc(NC(=O)c2ccnc(N3CCCC3)c2)cc1-c1ccc(C(=O)NCC2CC2)cc1`: the inhibition is -0.29% in test [1]; 3.77% in test [2]; 22.6% in test [3]; -4.33% in test [4]; -3.35% in [5]; -1.08% in test [6]. The inhibition in test [7] was -0.58%; in test [8] it was 2.11%; in test [9] it was -3.41%; in [10], 1.68%; in [11], 0.9%; in test [12], -0.13%. Besides, the inhibition in [13] is 2.67%; in test [14], -2.27%; in test [15], -2.02%; in test [16], -0.85%; in [17], -0.25%; in test [18] it was 7.04%. Also, the results for the inhibition in test [19] and in [20] were 5.58% and 4.55%, respectively.
Regarding `CS(=O)(=O)CCN(CC#N)Cc1ccc(-c2ccc3ncnc(Nc4ccc(OCc5cccc(F)c5)c(Cl)c4)c3c2)o1`, the inhibition was 4.77% in test [1]; 0.7% in [2]; 0.75% in test [3]; 69.4% in test [4]; 77.2% in [5]; 36.5% in test [6]. Also, the inhibition in test [7] was 83.6%; in test [8] it was 41.5%; in test [9], 76.2%; in test [10], 1.04%; in test [11] it was 5.17%; in [12], -1.28%. Moreover, the inhibition in [13] is 0.73%; in test [14], -5.85%; in [15], -5.32%; in test [16], -2.74%; in [17] it was -2.11%; in test [18] it was 1.75%. For the same compound, the inhibition in test [19] is 5.59%; in [20], 6.06%.
In the case of `NC(=O)c1ccc(-c2nc(-c3ccccn3)c(-c3ccc4c(c3)OCO4)[nH]2)cc1`, the inhibition in test [1] was 6.81%; in [2] it was 2.6%; in [3], 4.42%; in [4], 2.11%; in test [5], 4.7%; in test [6], 4.74%. Besides, the inhibition is 3.79% in [7]; 2.1% in test [8]; 2.01% in test [9]; -0.51% in test [10]; 1.62% in test [11]; 3.52% in [12]. Also, the inhibition is -0.97% in [13]; -0.18% in test [14]; -0.13% in [15]; 3.83% in [16]; 1.89% in test [17]; 7.63% in test [18]. The figures for the inhibition in test [19] and in [20] were 7.96% and 6.11%, respectively.
For the compound `CS(=O)(=O)CCNCc1nc(-c2ccc3ncnc(Nc4ccc(F)c(Cl)c4)c3c2)cs1`, the inhibition in [1] worked out at 5.64%; in test [2] it was 7.7%; in test [3] it was 10.9%; in test [14], 2.15%; in test [15] it was 1.65%; in [16], 2.83%. For the same compound, the inhibition came to 4.56% in [17], 11.7% in test [18], 21% in test [19] and 13.7% in test [20].
